# In ChEMBL document CHEMBL3988442, “University of Dundee, Small-Polar-MMV Screening Library” (2021):
# In all, about 66,000 compounds went through this assay and about 960 (1.5%) showed an effect of 50% or more. The list comes from a sample in which strong results are over-represented; it also holds similar structures and randomly drawn compounds.
# Test system: Trypanosoma brucei
# Assay: Trypanosoma brucei 72 hour study
# Format: functional, organism-based
# Design: scale not given: in the data most compounds retested in dose-response had high values
structure (smiles),measurement,setting,value
Cc1cn2cc(-c3nc4c([nH]3)CCCNC4=O)nc2s1,Percent Effect,"30 µM, 30.03 µM",81.5%
CCn1cc(NC(=O)c2c(C)nn(C)c2C)c(C(N)=O)n1,Percent Effect,"30.3 µM, […]",53.08%
CC(C)Cc1noc(CN2CCOCC2C)n1 (centres undefined),Percent Effect,"30 µM, 30.03 µM",-14.5%
CCCN1CCC(NC(=O)c2csc(C)c2C)CC1,Percent Effect,"30.3 µM, […]",-65.99%
Cc1ccc(C2COCCN2C(=O)c2cccc(N(C)C)c2)o1 (centres undefined),Percent Effect,"30 µM, 30.03 µM",50.27%
O=C(O)C(F)(F)F.O=C1COC2(CCN(CC3CC3)CC2)CN1c1ccsc1,Percent Effect,"30.3 µM, […]",-336%
CCCc1cc(=O)[nH]c(-n2nc(C3CC3)cc2N)n1,Percent Effect,"30 µM, 30.03 µM",78.26%
Cc1ccc(CN(C)C(=O)c2cnsn2)cc1,Percent Effect,"30 µM, 30.03 µM",-21.68%
CC(C)C(=O)NC1CC2(CCN(CC(=O)N(C)C)CC2)c2ccccc21.O=C(O)C(F)(F)F (centres undefined),Percent Effect,"30.3 µM, […]",-88.42%
CN1CCCC1c1cc2cccnc2n1Cc1ccc(F)cc1.Cl (centres undefined),Percent Effect,"30.3 µM, […]",-6.063%
COCCNC(=O)c1nc(-c2ccc3cc[nH]c3c2)no1,Percent Effect,"30 µM, 30.03 µM",-23.6%
COc1cccc(O[C@H]2CCN(c3nc(C)cc(C)n3)CC[C@@H]2O)c1,Percent Effect,"30.3 µM, […]",-10.89%
CN1CCN(c2nc(-c3cnn(C)c3)cs2)CC1,Percent Effect,"30 µM, 30.03 µM",-14.69%
O=C(NC1CC1)C1=CC2(CCN(CCO)CC2)c2ccccc21.O=C(O)C(F)(F)F,Percent Effect,"30.3 µM, […]",-19.93%
COc1ccnc(NC(=O)c2cscc2C)c1,Percent Effect,"30 µM, 30.03 µM",88.82%
COCCn1ccc2cc(NC(C)=O)ccc21,Percent Effect,"30 µM, 30.03 µM",20.32%
CCNC(=O)c1cnc(Cc2ccc(F)cc2)s1,Percent Effect,"30 µM, 30.03 µM",3.769%
Cc1nc(N(C)C)nc(C)c1NC(=O)c1ccccc1F,Percent Effect,"30 µM, 30.03 µM",-23.68%
Cc1ccc(CN(CCCn2ccnc2)Cc2cnc(N(C)C)nc2)s1.O=C(O)CC(O)(CC(=O)O)C(=O)O,Percent Effect,"30.3 µM, […]",-19.58%
CCS(=O)(=O)N1CCC2(CC1)CN(CC1CCOC1)c1ccccc12.O=C(O)C(F)(F)F (centres undefined),Percent Effect,"30.3 µM, […]",14.83%
CN(C)c1ncc2c(O)nc(C3CCNCC3)cc2n1.Cl,Percent Effect,"30.3 µM, […]",-29.5%
COc1ccc(CN2CCC[C@H]2c2nc(-c3cncnc3N)no2)cc1,Percent Effect,"30.3 µM, […]",-48.86%
Cc1cccc(Cc2nc3c([nH]2)CCCNC3=O)c1,Percent Effect,"30 µM, 30.03 µM",-3.182%
COC(=O)CCc1c(C)nc2cc(O)nn2c1C,Percent Effect,"30 µM, 30.03 µM",37.13%
COc1ccccc1CN1CCN(CCN2CCOC2=O)CC1,Percent Effect,"30 µM, 30.03 µM",-64.53%
Cc1nn(C)cc1CNCc1ccc(N(C)C)cc1,Percent Effect,"30.3 µM, […]",-17.42%
O=C(O)C(F)(F)F.O=C(O)C(F)(F)F.O=C([C@H]1C[C@H]2OCC[C@H]2N(Cc2ccccc2F)C1)N1CCCCO1,Percent Effect,"30.3 µM, […]",-61.9%
COc1cc2c(c(OC)c1OC)CCN(CCN1CCCCC1)CC2,Percent Effect,"30 µM, 30.03 µM",-20.4%
O=C(c1ccncc1)N1C[C@@H]2CC[C@H](C1)N(S(=O)(=O)c1cccnc1)C2,Percent Effect,"30 µM, 30.03 µM",-9.354%
O=C(Cc1ccccn1)N1CCC2(CC1)CC(Oc1ccccn1)CO2.O=C(O)C(F)(F)F.O=C(O)C(F)(F)F (centres undefined),Percent Effect,"30 µM, 30.03 µM",23.31%
Cc1ccc(C2COCCN2C(=O)c2ccc(F)c(F)c2)o1 (centres undefined),Percent Effect,"30 µM, 30.03 µM",29.67%
CCCN1CCCC(O)(c2nc(C)c(COc3ccccc3)s2)CC1 (centres undefined),Percent Effect,"30.3 µM, […]",37.82%
CN1CCN(c2ncnc3c2CCN(S(=O)(=O)C2CC2)CC3)CC1.O=C(O)C(F)(F)F,Percent Effect,"30.3 µM, […]",-13.78%
Cc1occc1C(=O)N1CCO[C@H]2[C@@H](Oc3ccccn3)CC[C@@H]21.O=C(O)C(F)(F)F,Percent Effect,"30 µM, 30.03 µM",26.48%
CC1=CC[C@@H]2CN(C(=O)c3ccc(-c4nnn(C)n4)cc3)C[C@@H]2C1,Percent Effect,"30 µM, 30.03 µM",59.61%
CCO[C@@H]1CO[C@@]2(CCN(Cc3ccc4c(c3)OCO4)C2)C1.O=C(O)C(F)(F)F,Percent Effect,"30.3 µM, […]",14.48%
COc1ccccc1CCN1CCCC(CN(C)Cc2c[nH]c(C)n2)C1 (centres undefined),Percent Effect,"30 µM, 30.03 µM",9.173%
COc1cccc(CNC2CCCOc3cc(C)ccc32)n1 (centres undefined),Percent Effect,"30 µM, 30.03 µM",-17.07%
COCc1nc(N(C)C)ncc1C(=O)NC(C)c1ccccc1 (centres undefined),Percent Effect,"30.3 µM, […]",-21.32%
COc1ccc(-n2ccnc2-c2ccc(C(=O)O)s2)cc1CO,Percent Effect,"30 µM, 30.03 µM",-62.12%
O=C(O)C(F)(F)F.O=C([C@@H]1C[C@@H]2CCN(C3CCOCC3)C[C@@H]2O1)N1CCCC1,Percent Effect,"30.3 µM, […]",-37.65%
O=C(NCC1CCOC1)N1CCN(Cc2ccc3c(c2)OCO3)CC1 (centres undefined),Percent Effect,"30.3 µM, […]",1.586%
CCc1nc(-c2cncnc2C2CCCNC2)no1.Cl (centres undefined),Percent Effect,"30.3 µM, […]",10%
Cc1ccc(CNC2CCCc3c2cnn3Cc2ccccc2)s1.Cl (centres undefined),Percent Effect,"30.3 µM, […]",15.28%
CN1CCC(NC(=O)Cc2csc(C(C)(C)C)n2)CC1,Percent Effect,"30.3 µM, […]",4.768%
CC(O)CN(C)c1cc(C(F)(F)F)nc(-c2cccnc2)n1 (centres undefined),Percent Effect,"30 µM, 30.03 µM",14.71%
CNC(=O)CN1CCCC(Cc2ccccc2OC)C1 (centres undefined),Percent Effect,"30.3 µM, […]",99.76%
CCOCC1CN(c2ccncn2)Cc2cnn(CC)c21.O=C(O)C(F)(F)F.O=C(O)C(F)(F)F (centres undefined),Percent Effect,"30 µM, 30.03 µM",24.08%
O=C(COCc1ccccc1Cl)N1CCN(c2ccc(Br)cn2)CC1,Percent Effect,"30.3 µM, […]",6.228%
CCOC(=O)C1CC2(CCCCC2)N2CCC(=O)N12 (centres undefined),Percent Effect,"30.3 µM, […]",-30.31%
O=C1CC(N(C(=O)Cc2csc(-c3ccccc3)n2)C2CC2)C(=O)N1 (centres undefined),Percent Effect,"30 µM, 30.03 µM",106%
Cc1cc(-c2cnc(NCc3ccncc3)nc2C(C)C)on1,Percent Effect,"30.3 µM, […]",23.52%
COc1cccc(C(=O)N2C[C@H]3CC[C@@H]2CN(Cc2cscn2)C3)c1,Percent Effect,"30 µM, 30.03 µM",-1.998%
CC(Nc1cccc(F)c1C#N)c1cccc(S(N)(=O)=O)c1 (centres undefined),Percent Effect,"30 µM, 30.03 µM",70.17%
Cc1nnc(NC(=O)c2cc(S(=O)(=O)N3CCSCC3)c[nH]2)s1,Percent Effect,"30 µM, 30.03 µM",37.66%
CCN(Cc1c(F)cccc1Cl)c1cc(C2CCNCC2)nc(C)n1,Percent Effect,"30 µM, 30.03 µM",88.22%
CCOc1ccc(Cl)cc1C1CCCCN1.Cl (centres undefined),Percent Effect,"30 µM, 30.03 µM",-10.24%
CN(C)CCCNC(=O)c1cnc(Cc2ccc(F)cc2)s1,Percent Effect,"30 µM, 30.03 µM",52.82%
CC(=O)N1CCN(Cc2ccco2)CC2(CC(=O)N(C)C2)C1.O=C(O)C(F)(F)F (centres undefined),Percent Effect,"30.3 µM, […]",-65.74%
Cl.Fc1cccc(F)c1Cn1c(C2CCCNC2)cc2cccnc21 (centres undefined),Percent Effect,"30.3 µM, […]",11.23%
Cl.Cn1ccnc1Sc1ccc(N)cn1,Percent Effect,"30 µM, 30.03 µM",-0.5458%
O=C(O)C(F)(F)F.O=C(c1ccco1)N1CC[C@@H]2O[C@H](COCCN3CCCC3)CC[C@@H]21,Percent Effect,"30 µM, 30.03 µM",43.22%
CN(Cc1ccc(C#N)cc1)c1ncc(C(N)=O)cc1Cl,Percent Effect,"30.3 µM, […]",12.46%
Cc1ccoc1C(=O)N1C[C@H]2CCC[C@@]2(COCc2ccncc2)C1.O=C(O)C(F)(F)F,Percent Effect,"30 µM, 30.03 µM",58.51%
CCOc1cc([C@H]2N[C@@H](c3nc(C)cs3)Cc3ccsc32)ccc1OC,Percent Effect,"30.3 µM, […]",85.49%
Cc1ccc(-c2nc(CNC(C)CCO)[nH]c2-c2ccccn2)cc1 (centres undefined),Percent Effect,"30 µM, 30.03 µM",-54.5%
COc1cccc([C@@]2(O)CC[C@@H]3CN(C(=O)c4ccn(C)n4)C[C@@H]32)c1,Percent Effect,"30.3 µM, […]",1.75%
O=C(C1CCC1)N1C[C@@H]2CC[C@H](C1)N(S(=O)(=O)c1cccnc1)C2,Percent Effect,"30 µM, 30.03 µM",-15.99%
CCCN(C(=O)c1cccnc1)c1nc2c(s1)CCc1c-2cnn1C,Percent Effect,"30.3 µM, […]",48.91%
O=C(Nc1cccnc1)NC1CCN(c2ccccc2OC(F)F)C1 (centres undefined),Percent Effect,"30 µM, 30.03 µM",-24.57%
Cc1occc1C(=O)NCC(=O)NCCCOc1ccc(F)cc1,Percent Effect,"30 µM, 30.03 µM",-42.11%
Cc1occc1C(=O)N1C[C@@H](OCc2cccnc2)[C@H]2OCCC[C@@H]21.O=C(O)C(F)(F)F,Percent Effect,"30 µM, 30.03 µM",-8.947%
c1ccc(-c2nnc3sc(CCN4CCCC4)nn23)cc1,Percent Effect,"30 µM, 30.03 µM",-48.79%
CC(C)Cn1cncc1-c1nc2c([nH]1)CCCNC2=O,Percent Effect,"30 µM, 30.03 µM",-24.09%
O=C(Nc1cccc(CN2CCOC2=O)c1)N1CCCCCC1,Percent Effect,"30 µM, 30.03 µM",-56.22%
Cc1cccc(CNCC2COC3(CCCCC3)O2)c1C (centres undefined),Percent Effect,"30 µM, 30.03 µM",-30.8%
Cc1nc(C)c(COc2ccc(S(=O)(=O)N(C)C)cc2)s1,Percent Effect,"30 µM, 30.03 µM",-44.61%
CN(C)c1cccc(C2CCCN2CCCN2CCOC2=O)c1 (centres undefined),Percent Effect,"30.3 µM, […]",100.6%
COc1ccc(CC(=O)N2Cc3nccn3CC(CN(C)C)C2)cc1.O=C(O)C(F)(F)F (centres undefined),Percent Effect,"30 µM, 30.03 µM",-47.37%
COc1cccc(CN2CCC(O)(c3ccc(C)cn3)CC2)c1OC,Percent Effect,"30.3 µM, […]",-256.8%
CC(CNCc1ccc(Cl)cc1)Oc1ccccn1.Cl (centres undefined),Percent Effect,"30 µM, 30.03 µM",-4.288%
Cc1occc1C(=O)N1CCn2c(COCC3CC3)cnc2C1C (centres undefined),Percent Effect,"30 µM, 30.03 µM",51.37%
Cc1cc(F)ccc1S(=O)(=O)NCC(O)c1cccn1C (centres undefined),Percent Effect,"30.3 µM, […]",2.147%
Cc1cccc(OCC2CCCN(C(=O)CN(C)C3CCNCC3)C2)c1 (centres undefined),Percent Effect,"30 µM, 30.03 µM",6.222%
Cc1cc2ncc(CN(C)C)c(C3CCN(C)CC3)n2n1,Percent Effect,"30.3 µM, […]",99.05%
CN(C)[C@@H]1CCN(C(=O)NC2CCCC2)[C@H]1Cc1cnn(C)c1.O=C(O)C(F)(F)F,Percent Effect,"30 µM, 30.03 µM",-1.718%
COc1cc(C(=O)N(Cc2ccco2)C2CC2)cc(OC)c1OC,Percent Effect,"30 µM, 30.03 µM",-6.757%
N#Cc1cn(C2CC2)c(=O)n(Cc2ncc(-c3cccs3)o2)c1=O,Percent Effect,"30.3 µM, […]",55.83%
CCOC(=O)C1CCCCN1Cc1c[nH]nc1-c1cc2ccccc2o1 (centres undefined),Percent Effect,"30.3 µM, […]",58.53%
Cc1cc(S(=O)(=O)NC(C)(C)CN)c(F)cc1F.Cl,Percent Effect,"30 µM, 30.03 µM",-23.52%
Cc1cc(-c2cnc(NCc3ccccn3)nc2C(C)C)on1,Percent Effect,"30.3 µM, […]",94.64%
CNS(=O)(=O)Cc1ccc(CNC(=O)c2ccccn2)cc1,Percent Effect,"30.3 µM, […]",-17.29%
same,Percent Effect,"10 mM, 10 mM as filed; unlikely as a test dose",-30.84%
CN(Cc1cccnc1)C1CC2(CCN(c3ccccn3)CC2)C1.O=C(O)C(F)(F)F.O=C(O)C(F)(F)F.O=C(O)C(F)(F)F,Percent Effect,"30 µM, 30.03 µM",54.5%
CCSc1cncc(N2CCC(NC(=O)C3CCCCC3)CC2)n1,Percent Effect,"30.3 µM, […]",77.16%
C1CCCN(C2CCCN(Cc3noc(C4CC4)n3)C2)CC1 (centres undefined),Percent Effect,"30.3 µM, […]",49.07%
Cc1nn(C(C)C)c(C)c1S(=O)(=O)Nc1cccc(F)c1,Percent Effect,"30 µM, 30.03 µM",-2.912%
CC(C)(C)c1ccc(C(=O)C2CCCN(C(=O)CNS(C)(=O)=O)C2)cc1 (centres undefined),Percent Effect,"30.3 µM, […]",-41.24%
CCCc1cncnc1N1CCC(NCCc2ccc(O)cc2)CC1,Percent Effect,"30 µM, 30.03 µM",-6.649%
